Screens deposited in PubChem BioAssay by University of Kansas High Throughput Screening Laboratory.
The entries come from a sample that favours hits as a whole.
Pf apPOL block: Pf-apPOL DNA polymerase inhibition. 210,000 compounds, 0.25% hits. Recombinant Pf-apPOL, molecular beacon fluorescence, 1.5 h. inhibition, % at 10 µM
mHTT-CaM PPI inh: inhibitors of human mutant huntingtin-calmodulin interaction; AlphaScreen His-mHTT/GST-CaM binding, luminescence; inhibition, % at 15 µM; 190,000 compounds, 3.6% hits;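 also: 0% = both proteins with DMSO and 100% = one protein alone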
* = called active by the depositor; . = no result given; ! = repeats disagree. Rule as the data show it: active = inhibition above about 50%; inactive = the rest.

SMILES	Pf apPOL block	mHTT-CaM PPI inh
CC(=O)N1CCCN(C2=Nc3ccc(C)cc3Oc3ccccc32)CC1	-6	54*
CC1(C)CC(=O)C2=C(C1)Nc1ccccc1NC2c1cccc([N+](=O)[O-])c1 (stereo not given)	-2	0
CC(C)(Oc1ccc(Cl)cc1)C(=O)NCCc1ccccc1	0	-38
COc1ccc(OC)c(C2C=C(Nc3ccccc3)C(=O)N2c2ccccc2)c1 (stereo not given)	-7	5
C=CCN(C(=O)c1cc2cc3ccc(OC)cc3nc2o1)c1ccccc1	-1	2
Cc1ccc(NC(=O)CN2CCC(C(=O)NCc3c(F)cccc3F)CC2)c(C)c1	-6	-14
Oc1c(Br)cc(Br)cc1C=Nc1ccc(F)cc1	.	5
O=C(NCCCN1CCOCC1)c1cc2nc(-c3cccs3)cc(C(F)(F)Cl)n2n1	-4	25
COc1cccc2cc(C(N)=O)c(=Nc3ccc(C(N)=O)cc3)oc12	1	-18
Cc1cc(OCC(=O)NCc2ccccc2)nc(N2CCCC(C)C2)n1 (stereo not given)	11	-2
CC1=C(C#N)C(=O)N(CC(C)O)C(=O)/C1=C\c1ccc(-c2cccc(Cl)c2C)o1 (stereo not given)	-8	75*
O=c1[nH]c2ccccc2c(=O)n1Cc1ccccc1	-7	-4
COc1cccc(C(=O)Nc2nc(-c3ccc([N+](=O)[O-])cc3)cs2)c1	-7	8
CCn1ccc(C(=O)N2CCCC2c2nc(-c3cccc(Cl)c3)no2)n1 (stereo not given)	-3	10
Cc1ccc(S(=O)(=O)N2CCc3ccccc32)cc1[N+](=O)[O-]	-1	13
CSc1c(CC(=O)NCCc2ccccc2)n(C)c2ccc(C)cc12	0	4
Cc1n[nH]c(C)c1Sc1ccccc1N=Cc1c(C)[nH]n(-c2ccccc2)c1=O	-4	88*
CN(C)c1ccc(/C=C2/SC(=Nc3ccccc3Cl)NC2=O)cc1	-69	54*
Oc1ccc(O)c(C2=NN3C(C2)c2ccccc2OC3c2cccs2)c1 (stereo not given)	16	67*
O=C(NCC1CC(=O)N(c2ccc3c(c2)OCO3)C1)c1ccccc1F (stereo not given)	0	1
Cc1cc(NS(=O)(=O)c2ccc(N/C=C/C(=O)c3cccs3)cc2)nc(C)n1	-14	30
O=C(O)c1ccc(C2Nc3ccc(I)cc3C3C=CCC32)cc1 (stereo not given)	6	97*
Cc1cc(N2C(=O)c3ccc(C(=O)O)cc3C2=O)no1	-1	-4
CC(C)C[C@@H](CN=[N+]=[N-])N1CCN(CCc2ccccc2)CCC1=O	-6	71*
O=C(CN(c1ccccc1F)S(=O)(=O)c1ccccc1)Nc1ccccc1	-9	6
SMILES	Pf apPOL block	mHTT-CaM PPI inh
CNC(=O)c1ccccc1S(=O)c1ccc(Cl)cc1C(=O)O (stereo not given)	1	.
CCCN1CCN(C(=O)c2cn3ccnc(-c4ccccc4)c3n2)CC1	0	9
Cc1ccc(N2NC(=O)/C(=C\c3ccc(O)c([N+](=O)[O-])c3)C2=O)cc1Cl	6	33
CCOc1cc(C=C2C(=O)c3ccccc3C2=O)cc(Br)c1O	-4	66*
Fc1cccc(CN2CCc3nc(Nc4ccc5c(c4)OCCO5)ncc3C2)c1	-2	45
CCc1ccc(N2CC(C(=O)Nc3ccc(OC)cc3)CC2=O)cc1 (stereo not given)	-4	0
O=C(NCCc1c[nH]c2ccccc12)c1cc2nc(-c3cccs3)cc(C(F)(F)Cl)n2n1	-1	82*
CC(O)(CNC(=O)Cc1cccc2ccccc12)c1ccc2c(c1)OCO2 (stereo not given)	3	3
COc1ccc(NC2(c3ccc(Cl)cc3)C(=O)c3ccccc3C2=O)cc1	-3	100*
CCC(=O)Nc1ccc(NC(=O)COc2ccc(C)c(C)c2)cc1	-9	-5
COc1cc(/C=C(\C#N)c2nc3ccc(C)cc3[nH]2)cc(OC)c1O	-4	58*
COc1ccc(NC(=O)CSc2cccc3cccnc23)cc1	-7	53*!
COc1cc(/C=C2\C(=O)ON=C2C)cc(Cl)c1OCc1ccccc1	-1	91*
Cc1ccccc1C(=O)Nc1cccc(NC(=O)c2sc3ccccc3c2Cl)c1	-8	0
Cc1cc(C)n(-c2nc(N3CCOCC3)nc(C)c2[N+](=O)[O-])n1	69*!	-1
COc1ccc(OCC2c3cc(OC)c(OC)cc3CCN2C(=O)c2ccc(C)cc2)cc1 (stereo not given)	2	77*
Cc1cc(C)nc(NS(=O)(=O)c2ccc(NC(=O)CSc3ncn[nH]3)cc2)n1	62*	-2
O=c1oc2ccc(Cl)cc2cc1-c1nc2ccccc2[nH]1	0	-4
Cc1ccnc(NS(=O)(=O)c2ccc(Cl)cc2)c1	0	-1
COc1ccc(C2C3=C(CC(C)(C)CC3=O)N=C3c4ccccc4C(=O)C32)cc1OC (stereo not given)	3	64*
Cc1ccc(C)c(C2=NN(C(=O)CN3CCOCC3)C(c3ccc(Cl)cc3)C2)c1 (stereo not given)	-4	49
COc1ccc(NC(=O)CN2C(=O)CC(c3ccco3)Sc3ccccc32)c(OC)c1 (stereo not given)	-3	92*
Cc1ccc2nc(NC(=O)CSc3ccc4nnc(-c5ccccn5)n4n3)sc2c1	5	80*
CCOC(=O)CC1C(=O)NCCN1CC=Cc1ccccc1OC (stereo not given)	-9	-3
COc1ccc(Cl)cc1NC(=O)Cn1cnc2ccccc2c1=O	-9	-5
SMILES	Pf apPOL block	mHTT-CaM PPI inh
Cc1ccnc(NC(=O)c2ccc(C(C)C)cc2)c1	-5	-13
CCCCc1nnc(NC(=O)Cc2ccccc2)s1	-7	-3
Cc1ccc(C(=O)N2N=C(c3ccc(Cl)cc3)CC2(O)C(F)(F)F)cc1 (stereo not given)	-4	35
CC(C)CC1C(=O)N(Cc2cn(CC3CCCCC3)nn2)CCS(=O)(=O)N1Cc1ccc(-c2ccncc2)cc1 (stereo not given)	-2	65*
Cc1cccc(C(=O)N2N=C(c3cccc(Br)c3)CC2(O)C(F)(F)F)c1 (stereo not given)	0	19
CC1(C)CC(=O)C2=C(C1)Nc1nc(-c3ccccc3)nn1C2c1ccc(Br)cc1 (stereo not given)	-3	35
Cn1nc([N+](=O)[O-])nc1Sc1nc2ccccc2n1C	-5	-3
CCCCN(C)S(=O)(=O)c1ccc(C(=O)Nc2nnc(-c3ccc(F)cc3)o2)cc1	-11	32
CC1CCN(S(=O)(=O)N2CCCC(C(=O)NC3CC3)C2)CC1 (stereo not given)	-16	-7
O=C(NC(Nc1cccc(C(F)(F)F)c1)C(=O)c1ccccc1)c1cccs1 (stereo not given)	-6	83*
